A number with no mark means an inactive call. Records with an inconclusive call do not appear. Where a call stands in place of a potency, no number is given. The source made the active and inactive calls. Unless noted, calls come from the whole dose curve; as a rule, active = well fitted curve in the direction sought with a large enough effect; inconclusive = small, poorly fitted or top-dose-only effect, or another doubt; inactive = no such curve, though single readings can be large; an effect the other way counts as inactive or inconclusive.
Legend:
[1] = biological target: Glucocorticoid receptor (Homo sapiens) (UniProt P04150); test: GR-EFC Redistribution (AID 451; calls by dose curve; note: potency is the fitted concentration of half-maximal effect); conditions: CHO-K1 GR-EFC translocation, beta-gal luminescence, 2 h
Summary of the method: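 Translocation of GR-ED fusion to nuclear EA restores b-gal, read by luminescence after 1 h room-temperature detection. Engineered CHO-K1 biosensor cells, 1,000/well, exposed 2 h at 37 C to titrations up to 46 uM final.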

[2] = biological target: Mitogen-activated protein kinase 10 (Mus musculus) (UniProt Q61831); test: JNK3 AlphaScreen Assay (AID 530; active = well fitted curve in either direction with a large enough effect, not every such curve was filed as active;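 note: kinase came from lysate of stimulated human HepG2 cells; signal reports phosphorylation of biotinylated GST-cJun 1-79 at Ser73 with 10 µM ATP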); conditions: JNK3 lysate, c-Jun phosphorylation; series mostly up to 57.1 µM
Summary of the method: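 qHTS titrations with 15 min compound pre-incubation before adding ATP (10 uM final). Read-out: AlphaScreen of Ser73-phosphorylated biotin-GST-cJun using HepG2 lysate JNK3 activated by IL-1β and TNFα.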

[3] = biological target: 3',5'-cyclic-AMP phosphodiesterase 4B (Homo sapiens) (UniProt Q07343); test: qHTS Assay for Inhibitors of PDE-IV (AID 607; active = well fitted activation curve with a large enough effect in the main read-out, with a control signal flat, not every such curve was filed as active; note: potency is the fitted concentration of half-maximal effect); conditions: HEK293 ACTOne CNG channel cells, membrane potential fluorescence; series mostly up to 22.9 µM
Summary of the method: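 Cell-based read-out of cAMP via a modified cyclic nucleotide-gated channel and membrane potential dye (535/590 nm) in HEK293 cells expressing PDE4 endogenously. Compounds tested up to 22.9 uM final; 100 uM RO 20-1724 reference.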

[4] = biological target: Cytochrome P450 2C9 (Homo sapiens) (UniProt P11712); test: qHTS Assay for Inhibitors and Substrates of Cytochrome P450 2C9 (AID 883); conditions: recombinant CYP2C9, luciferin-H luminescence, 60 min; series mostly up to 57.1 µM; note: nearly all actives have a fitted effect of over 60% in size
Summary of the method: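 Turnover of Luciferin-H (100uM, KM) by 10nM human CYP2C9 was measured over 60 min at 37C with NADPH regeneration; inhibitors and some substrates reduce luminescence. Data normalized to sulphaphenazole 57uM.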

[5] = biological target: Cytochrome P450 2D6 (Homo sapiens) (UniProt P10635); test: qHTS Assay for Inhibitors and Substrates of Cytochrome P450 2D6 (AID 891); conditions: recombinant CYP2D6, luciferin-ME EGE luminescence; series mostly up to 57.1 µM;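 note: luciferin methyl ether substrate demethylated by CYP2D6 with NADPH regeneration; nearly all actives have a fitted effect of over 60% in size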
Summary of the method: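 Luminescent read-out of luciferin formed by 5 nM human CYP2D6 demethylating 30 uM Luciferin-ME EGE (Km level) over 60 min at room temperature after NADPH regeneration addition. Data normalized to full inhibition by 1.43 uM quinidine.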

[6] = biological target: Cytochrome P450 2C19 (Homo sapiens) (UniProt P33261); test: qHTS Assay for Inhibitors and Substrates of Cytochrome P450 2C19 (AID 899); conditions: recombinant CYP2C19, luciferin-H EGE luminescence; series mostly up to 57.1 µM; note: nearly all actives have a fitted effect of over 60% in size
Summary of the method: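 Reactions contain 5nM enzyme, 10uM Luciferin-H EGE (KM) and 50mM KPO4; compound preincubates 10 min at 37C, NADPH regeneration starts turnover for 60 min. Luminescence after detection reagent gives activity.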

[7] = biological target: Tyrosyl-DNA phosphodiesterase 1 (Homo sapiens) (UniProt Q9NUW8); test: Confirmation Assay for Inhibitors of Tyrosyl-DNA Phosphodiesterase (TDP1) (AID 489007); conditions: recombinant human TDP1 enzymatic activity, dose-response; note: potency is the fitted concentration of half-maximal effect; nearly all actives have a fitted effect of over 40% in size
Summary of the method: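 Compounds are preincubated 15 min at room temperature with 1 nM recombinant human Tdp1. The reaction starts on adding 15 nM FITC-phosphotyrosine DNA substrate, runs 5 min, and is detected by AlphaScreen beads after 10 min.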

3',5'-cyclic-AMP phosphodiesterase 4B (Homo sapiens), sequence (Q07343 whole entry, looked up): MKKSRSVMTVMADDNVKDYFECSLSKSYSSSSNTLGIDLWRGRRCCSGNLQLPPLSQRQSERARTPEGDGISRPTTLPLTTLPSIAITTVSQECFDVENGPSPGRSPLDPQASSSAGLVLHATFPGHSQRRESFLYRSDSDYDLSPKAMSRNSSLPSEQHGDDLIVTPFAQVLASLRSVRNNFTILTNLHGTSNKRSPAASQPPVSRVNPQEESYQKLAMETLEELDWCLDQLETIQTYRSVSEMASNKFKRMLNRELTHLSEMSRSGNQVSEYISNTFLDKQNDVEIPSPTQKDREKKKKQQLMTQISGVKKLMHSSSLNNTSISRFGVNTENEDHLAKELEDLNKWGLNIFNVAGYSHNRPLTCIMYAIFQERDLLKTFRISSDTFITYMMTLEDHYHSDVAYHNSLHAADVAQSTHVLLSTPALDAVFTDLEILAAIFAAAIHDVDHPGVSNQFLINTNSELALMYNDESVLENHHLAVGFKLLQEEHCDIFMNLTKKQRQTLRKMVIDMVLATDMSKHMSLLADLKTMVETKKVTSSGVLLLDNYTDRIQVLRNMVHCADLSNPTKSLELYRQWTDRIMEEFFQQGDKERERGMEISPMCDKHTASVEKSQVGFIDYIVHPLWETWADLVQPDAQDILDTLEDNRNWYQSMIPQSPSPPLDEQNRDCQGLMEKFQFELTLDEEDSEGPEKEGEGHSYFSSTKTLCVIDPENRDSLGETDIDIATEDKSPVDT
Cytochrome P450 2D6 (Homo sapiens), sequence (P10635 whole entry, looked up): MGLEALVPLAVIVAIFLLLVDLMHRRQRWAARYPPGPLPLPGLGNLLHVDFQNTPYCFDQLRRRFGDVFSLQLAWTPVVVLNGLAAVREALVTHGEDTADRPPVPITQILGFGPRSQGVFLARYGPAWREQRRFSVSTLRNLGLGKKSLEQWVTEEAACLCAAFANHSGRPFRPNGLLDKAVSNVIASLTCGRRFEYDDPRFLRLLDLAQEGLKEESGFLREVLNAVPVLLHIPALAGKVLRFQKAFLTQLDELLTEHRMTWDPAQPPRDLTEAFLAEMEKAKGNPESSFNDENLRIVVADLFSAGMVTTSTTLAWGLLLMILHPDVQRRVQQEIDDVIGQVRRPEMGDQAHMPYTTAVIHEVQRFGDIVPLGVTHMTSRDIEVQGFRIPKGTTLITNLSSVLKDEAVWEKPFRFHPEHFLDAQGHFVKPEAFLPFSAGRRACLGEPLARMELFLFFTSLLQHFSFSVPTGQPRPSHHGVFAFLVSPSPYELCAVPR
Cytochrome P450 2C9 (Homo sapiens), sequence (P11712 whole entry, looked up): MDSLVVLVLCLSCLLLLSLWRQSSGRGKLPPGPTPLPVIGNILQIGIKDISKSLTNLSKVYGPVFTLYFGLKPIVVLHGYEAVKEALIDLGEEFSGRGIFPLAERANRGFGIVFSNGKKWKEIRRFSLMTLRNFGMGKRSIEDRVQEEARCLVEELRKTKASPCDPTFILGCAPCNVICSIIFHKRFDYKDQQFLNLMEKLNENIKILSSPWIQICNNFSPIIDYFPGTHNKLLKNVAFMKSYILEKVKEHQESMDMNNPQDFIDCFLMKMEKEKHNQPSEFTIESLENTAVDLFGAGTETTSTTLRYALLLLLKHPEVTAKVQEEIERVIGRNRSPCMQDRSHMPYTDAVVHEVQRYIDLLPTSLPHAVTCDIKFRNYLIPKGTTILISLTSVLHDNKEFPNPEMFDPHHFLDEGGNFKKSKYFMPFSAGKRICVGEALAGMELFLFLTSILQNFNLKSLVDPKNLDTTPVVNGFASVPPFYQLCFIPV
Glucocorticoid receptor (Homo sapiens), sequence (P04150 whole entry, looked up, the tested form may be a part): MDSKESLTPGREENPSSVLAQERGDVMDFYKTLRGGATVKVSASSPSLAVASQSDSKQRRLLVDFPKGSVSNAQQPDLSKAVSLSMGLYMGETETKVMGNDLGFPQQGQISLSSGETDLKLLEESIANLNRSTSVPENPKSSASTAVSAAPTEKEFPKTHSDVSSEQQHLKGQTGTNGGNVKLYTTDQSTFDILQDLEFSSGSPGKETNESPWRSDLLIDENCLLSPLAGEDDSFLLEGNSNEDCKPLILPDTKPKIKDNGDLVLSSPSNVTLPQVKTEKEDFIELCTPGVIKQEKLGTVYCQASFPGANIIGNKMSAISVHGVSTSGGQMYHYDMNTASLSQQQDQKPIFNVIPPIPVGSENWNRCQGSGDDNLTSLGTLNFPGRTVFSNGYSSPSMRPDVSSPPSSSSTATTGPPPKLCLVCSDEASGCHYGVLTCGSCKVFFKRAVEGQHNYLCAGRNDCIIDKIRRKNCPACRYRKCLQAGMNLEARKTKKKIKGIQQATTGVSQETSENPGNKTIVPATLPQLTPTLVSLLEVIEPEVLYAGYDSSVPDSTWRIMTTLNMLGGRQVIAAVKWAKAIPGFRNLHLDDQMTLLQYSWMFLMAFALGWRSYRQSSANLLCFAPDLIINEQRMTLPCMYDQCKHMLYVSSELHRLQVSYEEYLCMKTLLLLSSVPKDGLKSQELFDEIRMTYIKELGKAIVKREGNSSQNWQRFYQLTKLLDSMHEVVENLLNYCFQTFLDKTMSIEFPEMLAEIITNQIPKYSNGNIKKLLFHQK
Cytochrome P450 2C19 (Homo sapiens), sequence (P33261 whole entry, looked up): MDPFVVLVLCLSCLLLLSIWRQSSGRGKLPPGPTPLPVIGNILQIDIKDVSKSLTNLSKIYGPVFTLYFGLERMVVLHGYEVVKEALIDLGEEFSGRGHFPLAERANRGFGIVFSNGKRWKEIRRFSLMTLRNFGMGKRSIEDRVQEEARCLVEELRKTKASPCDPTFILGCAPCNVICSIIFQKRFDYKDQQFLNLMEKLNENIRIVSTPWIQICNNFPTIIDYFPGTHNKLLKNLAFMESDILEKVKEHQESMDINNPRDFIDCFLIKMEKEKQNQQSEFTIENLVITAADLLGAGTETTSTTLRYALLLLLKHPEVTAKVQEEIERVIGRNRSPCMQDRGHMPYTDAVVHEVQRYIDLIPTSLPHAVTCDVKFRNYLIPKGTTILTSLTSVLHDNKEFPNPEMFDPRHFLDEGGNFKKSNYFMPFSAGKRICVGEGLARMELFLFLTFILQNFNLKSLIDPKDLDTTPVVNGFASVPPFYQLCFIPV
Tyrosyl-DNA phosphodiesterase 1 (Homo sapiens), sequence (Q9NUW8 whole entry, looked up): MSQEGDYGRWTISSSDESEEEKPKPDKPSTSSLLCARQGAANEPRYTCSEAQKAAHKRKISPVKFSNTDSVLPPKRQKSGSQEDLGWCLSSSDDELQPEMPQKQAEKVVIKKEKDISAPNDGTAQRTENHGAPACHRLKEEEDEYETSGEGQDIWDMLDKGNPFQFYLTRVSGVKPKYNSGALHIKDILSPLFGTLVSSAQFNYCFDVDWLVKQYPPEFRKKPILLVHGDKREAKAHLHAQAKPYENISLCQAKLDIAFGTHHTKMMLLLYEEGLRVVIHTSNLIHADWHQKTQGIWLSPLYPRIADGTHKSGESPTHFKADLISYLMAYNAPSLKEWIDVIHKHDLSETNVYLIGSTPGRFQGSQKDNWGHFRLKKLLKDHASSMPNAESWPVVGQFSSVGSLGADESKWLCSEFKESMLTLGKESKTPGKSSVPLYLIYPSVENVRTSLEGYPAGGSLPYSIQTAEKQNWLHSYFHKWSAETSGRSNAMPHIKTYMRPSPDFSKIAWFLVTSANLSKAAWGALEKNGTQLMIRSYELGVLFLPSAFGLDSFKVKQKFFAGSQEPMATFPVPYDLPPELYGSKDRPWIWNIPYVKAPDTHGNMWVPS

C=C/C(=C\C)C[C@@H](CC(=O)N[C@@H](CCC(=O)O)CC(=O)O)NC(=O)[C@@H]1CNCC[C@H]1NC(=O)C[C@@H](NC(=O)C[C@H](Cc1ccccc1)NC(=O)[C@@H]1CCCC[C@H]1N)C(C)C
Potency [1]: > 46 µM | Potency [2]: inactive | Potency [3]: inactive | Potency [4]: inactive | Potency [5]: inactive | Potency [6]: inactive

CC(C)C[C@@H](CC(=O)N[C@@H](CCCN)CC(=O)N[C@@H]1CCCC[C@H]1C(=O)N[C@H](CC(=O)N[C@@H](CCC(=O)O)CC(=O)O)CC(C)C)NC(=O)[C@@H]1CNCC[C@H]1N
Potency [1]: > 46 µM | Potency [2]: inactive | Potency [3]: inactive | Potency [5]: inactive | Potency [6]: inactive

CC(C)C[C@@H](CC(=O)N[C@@H](CCCN)CC(=O)N[C@@H]1CCNC[C@H]1C(=O)N[C@H](CC(=O)N[C@@H](CCC(=O)O)CC(=O)O)Cc1ccccc1)NC(=O)[C@@H]1CNCC[C@H]1N
Potency [1]: > 46 µM | Potency [2]: inactive | Potency [3]: inactive | Potency [4]: inactive | Potency [5]: inactive | Potency [6]: inactive

NCCC[C@@H](CC(=O)N[C@@H]1CCCC[C@H]1C(=O)N[C@H](CC(=O)N[C@@H](CCC(=O)O)CC(=O)O)Cc1ccccc1)NC(=O)C[C@H](Cc1c[nH]c2ccccc12)NC(=O)[C@@H]1CNCC[C@H]1N
Potency [1]: > 46 µM | Potency [3]: 1.58 µM (active) | Potency [4]: inactive | Potency [5]: inactive | Potency [6]: inactive

Cc1ccc(NC(=O)CN2C(=O)S/C(=C\c3cccn3-c3cccc(C(=O)O)c3)C2=O)c(C)c1
Potency [7]: 15.8 µM (active)

CC(C)C[C@@H](CC(=O)N[C@H](CC(=O)N[C@@H]1CCCC[C@H]1C(=O)N[C@H](CC(=O)N[C@@H](CCC(=O)O)CC(=O)O)Cc1ccccc1)C(C)C)NC(=O)[C@@H]1CNCC[C@H]1N
Potency [1]: > 46 µM | Potency [3]: inactive | Potency [5]: inactive | Potency [6]: inactive

CC(C)C[C@@H](CC(=O)N[C@@H](CCC(=O)O)CC(=O)O)NC(=O)[C@@H]1CCCC[C@H]1NC(=O)C[C@@H](NC(=O)C[C@H](CO)NC(=O)[C@@H]1CCCC[C@H]1N)C(C)C
Potency [1]: > 46 µM | Potency [2]: inactive | Potency [3]: inactive | Potency [5]: inactive | Potency [6]: inactive

CCc1nnc(NC(=O)c2sc3nc4c(cc3c2N)CCCCCC4)s1
Potency [7]: 112 µM (active)

NCCC[C@@H](CC(=O)N[C@@H]1CCCC[C@H]1C(=O)N[C@H](CC(=O)N[C@@H](CCC(=O)O)CC(=O)O)Cc1c[nH]c2ccccc12)NC(=O)C[C@H](Cc1ccccc1)NC(=O)[C@@H]1CCCC[C@H]1N
Potency [1]: > 46 µM | Potency [2]: inactive | Potency [3]: inactive | Potency [4]: inactive | Potency [5]: inactive

COc1ccc(CCNC(=O)c2ccc3nc(-c4ccco4)c(-c4ccco4)nc3c2)cc1OC
Potency [7]: 10 µM (active)

NCCC[C@@H](CC(=O)N[C@@H]1CCNC[C@H]1C(=O)N[C@H](CC(=O)N[C@@H](CCC(=O)O)CC(=O)O)Cc1c[nH]c2ccccc12)NC(=O)C[C@H](Cc1ccccc1)NC(=O)[C@@H]1CCCC[C@H]1N
Potency [1]: > 46 µM | Potency [3]: inactive | Potency [4]: inactive | Potency [5]: inactive | Potency [6]: inactive

CC(C)[C@@H](CC(=O)N[C@@H]1CCCC[C@H]1C(=O)N[C@H](CC(=O)N[C@@H](CCC(=O)O)CC(=O)O)Cc1c[nH]c2ccccc12)NC(=O)C[C@H](CO)NC(=O)[C@@H]1CCCC[C@H]1N
Potency [1]: > 46 µM | Potency [2]: inactive | Potency [3]: inactive | Potency [4]: inactive | Potency [5]: inactive | Potency [6]: inactive

CC(C)C[C@@H](CC(=O)N[C@@H](CCC(=O)O)CC(=O)O)NC(=O)[C@@H]1CCCC[C@H]1NC(=O)C[C@@H](NC(=O)C[C@H](Cc1ccccc1)NC(=O)[C@@H]1CNCC[C@H]1N)C(C)C
Potency [1]: > 46 µM | Potency [2]: inactive | Potency [3]: inactive | Potency [4]: inactive | Potency [5]: inactive | Potency [6]: inactive

NCCC[C@@H](CC(=O)N[C@@H]1CCCC[C@H]1C(=O)N[C@H](CC(=O)N[C@@H](CCC(=O)O)CC(=O)O)Cc1ccccc1)NC(=O)C[C@H](Cc1c[nH]c2ccccc12)NC(=O)[C@@H]1CCCC[C@H]1N
Potency [1]: > 46 µM | Potency [3]: inactive | Potency [5]: inactive | Potency [6]: inactive

CC(C)C[C@@H](CC(=O)N[C@H](CC(=O)N[C@@H]1CCNC[C@H]1C(=O)N[C@H](CC(=O)N[C@@H](CCC(=O)O)CC(=O)O)Cc1c[nH]c2ccccc12)C(C)C)NC(=O)[C@@H]1CCCC[C@H]1N
Potency [1]: > 46 µM | Potency [3]: inactive | Potency [5]: inactive | Potency [6]: inactive

C=C1c2cccc(OC)c2O[C@H](C(=O)OCC)[C@@H]1CCCCCC
Potency [7]: 0.0251 µM (active)

CC(C)C[C@@H](CC(=O)N[C@H](CC(=O)N[C@@H]1CCCC[C@H]1C(=O)N[C@H](CC(=O)N[C@@H](CCC(=O)O)CC(=O)O)Cc1ccccc1)C(C)C)NC(=O)[C@@H]1CCCC[C@H]1N
Potency [1]: > 46 µM | Potency [2]: inactive | Potency [3]: inactive | Potency [5]: inactive | Potency [6]: inactive

From PubChem BioAssay (NCATS)
